Experimental findings from PubChem BioAssay AID1851 (National Center for Advancing Translational Sciences (NCATS), 2009) are described below.

Hit rate of the full screen: of about 16,000 compounds, about 5,700 (36%) were called active. Not shown: some 24% with an inconclusive outcome. Some of the results follow. Values without a mark were called inactive. The call rests on the fitted dose curve; in most records, active means well fitted curve in the direction sought with a large enough effect; inconclusive means small, poorly fitted or top-dose-only effect, or effect the other way; inactive means no such curve, though single readings can be large or run the other way.
On the % scale 0 is the no-effect control and ±100 the full control effect.

Cytochrome P450 1A2 (Homo sapiens), sequence (P05177 whole entry, looked up): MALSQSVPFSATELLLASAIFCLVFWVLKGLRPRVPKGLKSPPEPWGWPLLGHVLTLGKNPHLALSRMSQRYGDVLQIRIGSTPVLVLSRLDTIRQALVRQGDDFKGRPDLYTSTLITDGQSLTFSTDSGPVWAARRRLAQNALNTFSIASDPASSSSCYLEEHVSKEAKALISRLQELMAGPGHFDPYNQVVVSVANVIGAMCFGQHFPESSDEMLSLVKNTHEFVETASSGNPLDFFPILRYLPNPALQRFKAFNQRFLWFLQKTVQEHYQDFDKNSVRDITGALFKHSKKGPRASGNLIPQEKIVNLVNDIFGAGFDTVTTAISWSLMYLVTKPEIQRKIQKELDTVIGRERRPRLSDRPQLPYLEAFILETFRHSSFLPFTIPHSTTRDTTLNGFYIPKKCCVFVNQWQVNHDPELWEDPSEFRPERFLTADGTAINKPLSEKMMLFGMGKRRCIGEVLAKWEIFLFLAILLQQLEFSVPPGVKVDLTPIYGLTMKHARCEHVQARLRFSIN

In this test the target is Cytochrome P450 1A2 (Homo sapiens) (UniProt P05177). Briefly: Cytochrome panel assay with activity outcomes. The note with it: recombinant CYP, pro-luciferin dealkylation, luminescence, p450-cyp1a2; series mostly up to 57.1 µM. Here is the method:
The P450 gene superfamily is involved in the metabolism and clearance of xenobiotics. This assay used various human CYP P450 isozymes to measure the dealkylation of various pro-luciferin substrates to luciferin. The luciferin is then measured by luminescence after the addition of a luciferase detection reagent. Pro-luciferin substrate concentration in the assay was equal to its KM for its CYP P450 isozyme. Inhibitors and some substrates limit the production of luciferin, and decrease measured luminescence.
NCGC Assay Protocol Summary:
1, Reagent, 2 uL, Isozyme and Pro-Luciferin
2, Library compounds, 23 nl, 40 uM to 0.24 nM dilution series
3, Controls, 23 nl, Isozyme specific inhibitor
4, Reagent, 2 uL, NADPH regeneration solution
5, Incubation time, 60 min, Isozyme specific temperature
6, Reagent, 4ul, Detection reagent
7, Incubation time, 20 min, Isozyme specific temperature
8, Detection, 1 sec, ViewLux luminescent read
The luciferase-based P450-GloTM Screening Systems were obtained from Promega (Madison, WI) for CYP 1A2 (V9770), CYP 2C9 (V9790), CYP2 C19 (V9880), CYP 2D6 (V9890), and CYP 3A4 Luciferin-PPXE (V9910) and were adapted for 1,536-well microplates and an automated protocol. The control compounds furafylline for 1A2 (F124), sulfaphenazole for CYP 2C9 (S0758), ketoconazole for CYP 2C19 (K1003), quinidine for 2D6 (Q3625), and ketoconazole for 3A4 (K1003) were purchased from Sigma Aldrich (St. Louis, MO). Recombinant P450 enzymes were obtained from baculovirus constructs expressed in insect cells (BD/Gentest).
Medium-binding white solid Kalypsys plates used. Mixtures kept on ice. 1A2: 10 nM 1A2, 100 uM Luc-ME, 100 mM KPO4; 2C9: 10 nM 2C9, 100 uM Luc-H, 25 mM KPO4; 2C19: 5 nM 2C19, 10 uM Luc-H EGE, 50 mM KPO4; 2D6: 5 nM 2D6, 30 uM Luc-ME EGE, 100 mM KPO4; 3A4: 10 nM, 25 uM Luc-PPXE. All amounts are reflected in their final concentration, working concentration is 2x.
NADPH regeneration solution: 1.3 mM NADP+, 3.3 mM glucose-6-phosphate, 3.3 mM MgCl2, 0.4 U/mL glucose-6-phosphate dehydrogenase for all isozymes, 200 mM KPO4 for 3A4. Mixture prepared at RT but kept on ice during automated run.
RT incubation in auxilliary plate hotel for 1A2, 2D6, and 3A4; 37C for 2C9 and 2C19.
Keywords: P450, CYP1A2, CYP2C19, CYP2C9, CYP2D6, CYP3A4, Luciferase, MLSMR, MLSCN, NIH Roadmap, qHTS, NCGC
Consider `O=C(O)C[C@H](Cc1ccc2c(c1)OCO2)C(=O)O`, for which the activity, negative = inhibition was -20% [at 11.4 µM].

Regarding `O=C(COC(=O)COc1ccccc1)Nc1ccc(OC(F)(F)F)cc1`, the AC50 was 20 µM (active). As for `CCOc1ccc(NC(=O)Cn2nnc(C(=O)NCc3ccccc3OC)c2N)cc1`, the AC50 result was “inactive”. As for `CCC(=O)NC(=S)N1CCN(c2ccc([N+](=O)[O-])cc2Cl)CC1`, the AC50 was 12.6 µM (active).

`CCOC(=S)SCC(=O)O`: the activity, negative = inhibition was -12.2% [at 11.4 µM].

With `O=C(O)C1CCN(c2c([N+](=O)[O-])cc(C(F)(F)F)cc2[N+](=O)[O-])CC1`, the AC50 entry is “inactive”. As to `CCOc1cc(/C=C2/NC(=O)N(CC(=O)Nc3cccc(C)c3)C2=O)ccc1OC`, the AC50 result was “inactive”. As to `O=C(O)c1c(-c2c3ccc(=O)cc-3oc3cc(O)ccc23)cc2ccccc2c1-c1ccccc1`, the activity, negative = inhibition was -17.6% [at 2.29 µM]. As to `Nc1cc(Cl)ccc1Oc1ccccc1`, the AC50 is 7.94 µM (active). For `COc1ccc(C2Nc3ccccc3C(=O)N2Cc2ccco2)cc1COc1ccc([N+](=O)[O-])cc1` (stereo unspecified), the AC50 entry is “inactive”. Consider `O=C(CSCc1c(Cl)cccc1Cl)NCc1cccnc1`, for which the AC50 is 5.01 µM (active). In the case of `COc1ccc(CNc2ccnc(-c3cccnc3)n2)c(OC)c1`, the AC50 is 0.316 µM (active). Consider `COCCn1c(=O)c(CCc2ccccc2)nc2cnc(N(C)C)nc21`, for which the AC50 was 1.26 µM (active). Consider `Nc1nnnn1/N=C\c1ccc(Cl)c([N+](=O)[O-])c1`, for which the AC50 is 5.01 µM (active). `CCOC(=O)Oc1c(OC)cc(C(=O)O[C@H]2C[C@H]3CN4CCc5c([nH]c6cc(OC)ccc56)[C@@H]4C[C@H]3[C@@H](C(=O)OC)[C@@H]2OC)cc1OC`: the AC50 result is “inactive”. `COc1ccc(COC2OC[C@]3(C)[C@H]4C5=C(CN3C(=O)OC(C)(C)C)[C@H](C)C(CO)C(CO)C5CC[C@@H]24)cc1` (stereo partly specified): the AC50 result is “inactive”. As to `Cc1cccc(C(=O)NCN2CCN(c3ccccc3C#N)CC2)c1`, the AC50 was 20 µM (active). As to `Nc1nc(N)nc(CCCc2nc(N)nc(N)n2)n1`, the activity, negative = inhibition is -16.3% [at 11.4 µM]. Turning to `N=C(N)SCc1nc(-c2ccc(Cl)cc2)no1`, the AC50 was 1.26 µM (active).

Regarding `O[C@@](CCN1CCCCC1)(c1ccccc1)C1CCCCC1`, the AC50 result is “inactive”. As to `CC(C)NC(=O)N1CCCC2(CCN(C(=O)c3ccncc3)CC2)C1`, the AC50 result was “inactive”. For the compound `Cc1cc(O)c(C(C)C)cc1N=Cc1ccccc1O`, the AC50 is 1.58 µM (active). For the compound `O=C(c1ccco1)N1CCN(c2cc(=O)n(C3CCCCC3)c(=O)[nH]2)CC1`, the AC50 entry was “inactive”. Same read-out and setting: with `Cc1ccc(CC(=O)N2CC(C)OC(C)C2)cc1` (stereo unspecified) the entry was “inactive”; with `CC1(C)CC(NCc2ccc3c(c2)OCO3)CCO1` (stereo unspecified), “inactive”; with `COc1ccc(-c2cc(C(F)(F)F)nc(NC3CCCC3)n2)cc1OC`, 2.82 µM (active). On the same count and under the same terms, the result for `CN(C)Cc1ccccc1-c1cc(N(C)Cc2ccco2)ncn1` reads 15.8 µM (active); that for `Cc1cc(NC(=O)c2c([N+](=O)[O-])cnn2C)no1`, “inactive”; that for `CCCn1c(=O)c2[nH]c(-c3ccccc3)nc2n(CCC)c1=O`, 0.0794 µM (active). With `CC(=O)NC1(c2ccc(F)cc2)CCN(C(=O)Nc2ccc(F)cc2F)CC1`, the AC50 entry was “inactive”. Turning to `Oc1c(Br)cc(CN(Cc2cc(Br)c(O)c(Br)c2)C2CCCCC2)cc1Br`, the activity, negative = inhibition was -5.68% [at 2.29 µM]. For `CCCC[C@H]1C[C@@H]1[C@@H]1N(P(=O)(c2ccccc2)c2ccccc2)C[C@@](O)(c2ccccc2)CC12CC2`, the AC50 result was “inactive”. In the case of `Cc1cccc(C)c1NC(=O)C(c1ccc(Cl)cc1Cl)N1CCCCC1` (stereo unspecified), the AC50 entry is “inactive”. `Cc1cc(C)c2cc(CN(Cc3nnnn3Cc3ccc(F)cc3)C3CCCC3)c(=O)[nH]c2c1`: the AC50 is 14.1 µM (active). In the case of `COc1cccc(OC)c1OCCCN1CCOCC1`, the AC50 entry was “inactive”. In the case of `CCCOC(=O)c1ccc(NC(=O)c2cn(CC)c3nc(C)ccc3c2=O)cc1`, the AC50 entry was “inactive”. Same read-out and setting: with `NCC(=O)Nc1ccc(Cl)cc1C(=O)c1ccc[nH]1` the figure was 3.16 µM (active). Regarding `COC(=O)COc1ccc(/C=C2/SC(=O)N(CC(=O)N3CCCC3)C2=O)cc1Br`, the AC50 result was “inactive”. As for `CC[C@@H]1OC(=O)[C@H](C)[C@H](O[C@@H]2C[C@](C)(OC)[C@H](O)[C@H](C)O2)[C@H](C)[C@H](O[C@@H]2O[C@@H](C)C[C@@H](N(C)C)[C@@H]2O)[C@](C)(O)C[C@H](C)C(=NOCOCCOC)[C@H](C)[C@H](O)[C@]1(C)O`, the activity, negative = inhibition was -3% [at 25.6 µM].

Take `C[N+](C)(C)CCN(Cc1ccc(Cl)cc1)c1ccccn1`: the AC50 result is “inactive”.

Regarding `Cc1ccc(N=Nc2c(O)c3ccccc3[nH]c2=O)c(S(=O)(=O)N(C)C)c1`, the activity, negative = inhibition was -14.6% [at 2.29 µM]. `COc1ccccc1C1=NOC(COC(=O)c2ccc3ccccc3n2)C1` (stereo unspecified): the AC50 is 14.1 µM (active). Take `COc1ccc(-c2cc(C(F)(F)F)nc(N3CCCCC3)n2)cc1OC`: the AC50 is 0.631 µM (active). For `Cc1nc2ccccn2c1C(=O)CSc1ccccc1Cl`, the AC50 was 8.91 µM (active). For `O=C(N/N=C/c1cccc(F)c1)c1csc2c1CCCC2`, the AC50 was 4.47 µM (active). Take `CCCCN(C)S(=O)(=O)c1ccc(C(=O)Nc2nnc(CSC)o2)cc1`: the AC50 result was “inactive”.
